# Whole data set: some 33,000 sequences, median “e-score” near -0.037, cut for the highest 2% near 0.34. Shown is part of a subset that was picked to be rich in the highest values.
# Target: T1, GST-Rok (full length) (Bacillus subtilis subsp. subtilis str. …, UniProt O34857 1-191)
# T1 sequence: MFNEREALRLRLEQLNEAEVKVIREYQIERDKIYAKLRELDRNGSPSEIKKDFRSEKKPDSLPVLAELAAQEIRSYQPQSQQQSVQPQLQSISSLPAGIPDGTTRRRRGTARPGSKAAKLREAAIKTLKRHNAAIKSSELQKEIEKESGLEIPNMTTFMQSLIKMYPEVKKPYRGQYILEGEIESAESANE
# Test: protein binding microarray; Rok is a gene silencer of Bacillus subtilis; high values mean tight binding
# Conditions: protein: recombinant; tags: GST (pTH5325, pDEST15-Magic modified); dsDNA, one strand shown
# How it was run: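 Each has a 25-mer constant primer and a 35-mer variable part from a de Bruijn sequence of order 10, covering every non-palindromic 8-mer at least 32 times (palindromic 16). Preference for each 8-mer is given as a rank-based, unitless enrichment score (E-score). Its range runs from 0.5 (most favored) to −0.5 (most disfavored).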
row,Sequence,binding signal
1,CCTATAGA,0.0582 E-score
2,GAATATTA,0.0406 E-score
3,AATACACA,0.234 E-score
4,AGACTATC,0.0106 E-score
5,GTGGCAAC,-0.17 E-score
6,AGTTAGGG,-0.0305 E-score
7,TAAAGCCA,-0.0305 E-score
8,ATACATAT,0.399 E-score
9,GGTAGACA,0.0655 E-score
10,ACATATAT,0.378 E-score
11,ATCCTAAG,-0.0403 E-score
12,ATATATTC,0.34 E-score
13,TACTAGCA,0.243 E-score
14,AAGATTAG,0.197 E-score
15,GGTAAAAC,0.192 E-score
16,AGTGCGTC,0.0828 E-score
17,ATTGTACC,0.239 E-score
18,TAGCTTCA,0.13 E-score
19,GTATATTA,0.391 E-score
20,CGGTATAA,0.28 E-score
21,ACATAGTA,0.306 E-score
22,ATAGAATC,0.254 E-score
23,TGACTACA,0.197 E-score
24,AATTGGTC,0.0556 E-score
25,TCGAGAAA,0.135 E-score

row,Sequence,binding signal
1,AACCTCAC,-0.146 E-score
2,AAGATTCC,-0.109 E-score
3,ATCCCAAA,0.0535 E-score
4,GCCGCATA,-0.186 E-score
5,TAAGCTGA,-0.0981 E-score
6,GTAGATAA,0.407 E-score
7,GTAAATAC,0.352 E-score
8,ATTTTTAC,0.335 E-score
9,ACCATGCG,-0.0629 E-score
10,AACATGTA,0.285 E-score
11,CGACTATA,0.151 E-score
12,ACATAGTC,0.114 E-score
13,TCGGTGAA,-0.0505 E-score
14,ACTATCAC,0.34 E-score
15,ACTAATAC,0.265 E-score
16,GAGTTTGA,-0.199 E-score
17,AAATCCAT,0.193 E-score
18,GATCTACC,0.382 E-score
19,AATATAGT,0.359 E-score
20,GTACCTAC,0.353 E-score
21,AAATAGAA,0.368 E-score
22,CCATTTAC,0.0848 E-score
23,AACTAATG,0.339 E-score
24,CTAATCGA,0.122 E-score
25,GATAGAAA,0.307 E-score

row,Sequence,binding signal
1,GAAGTTAA,0.277 E-score
2,TATATTGA,0.278 E-score
3,GAACCGAC,-0.0645 E-score
4,CAATAATC,0.0735 E-score
5,ATAGTCTA,0.0771 E-score
6,AGGCTCGA,-0.0603 E-score
7,AACTCTGA,0.0339 E-score
8,AATAATAG,0.388 E-score
9,ACCGGCAT,-0.0275 E-score
10,TAGTTTCA,0.392 E-score
11,ATTTTTGA,0.0221 E-score
12,ATTCGTTA,0.228 E-score
13,AAACATTT,0.0971 E-score
14,GGTTAGTA,0.0365 E-score
15,GGTAACTA,0.305 E-score
16,AAAACGAC,-0.0861 E-score
17,CCGAATTA,0.235 E-score
18,CGTACTAC,0.339 E-score
19,GGTATAAC,0.313 E-score
20,ACGGTAGA,0.365 E-score
21,ATATAGAC,0.0949 E-score
22,TAAGCCTA,-0.0764 E-score
23,ACCGCCAC,-0.135 E-score
24,GATAGCGA,0.106 E-score
25,ATATAAAC,0.262 E-score

row,Sequence,binding signal
1,CGTTACAA,0.151 E-score
2,AACGTTAC,-0.0148 E-score
3,AAGTAGAG,0.104 E-score
4,GTTATCTA,0.285 E-score
5,CACTAATA,0.277 E-score
6,ACAGAACC,-0.171 E-score
7,ACAAGGAA,-0.0483 E-score
8,ATATAGCC,-0.000533 E-score
9,CGCATTAA,0.0651 E-score
10,CATTAGGC,-0.146 E-score
11,GTACTTTA,0.377 E-score
12,GAATTCCA,0.0902 E-score
13,GAATGTAC,0.303 E-score
14,GAGCGAGA,-0.17 E-score
15,GTCGCTAA,0.16 E-score
16,ATATACCA,0.411 E-score
17,TCGCACAA,0.0863 E-score
18,ACATCATC,-0.0524 E-score
19,GCATTAAC,0.0561 E-score
20,GACTGATA,0.238 E-score
21,CTTTTATC,0.118 E-score
22,AGGCAAGC,-0.186 E-score
23,AGATAACA,0.241 E-score
24,ATTACTCG,0.225 E-score
25,GCTTTCTA,0.224 E-score

row,Sequence,binding signal
1,ATCCTTCC,-0.158 E-score
2,AGATATAT,0.395 E-score
3,CCGGCAGC,-0.14 E-score
4,ATTAACAG,0.0334 E-score
5,ATATCCGG,0.237 E-score
6,TAGCGGAA,0.245 E-score
7,CCGAACTC,0.0171 E-score
8,CGATATTA,0.213 E-score
9,CAGATAGA,0.172 E-score
10,GTAGAAAA,0.387 E-score
11,TATATTAA,0.364 E-score
12,AAGGACGA,-0.157 E-score
13,ACTATACA,0.322 E-score
14,ATTAACCG,0.0492 E-score
15,ATCTACAT,0.372 E-score
16,AACAGTAA,0.294 E-score
17,AATACTGA,0.188 E-score
18,ACATACTA,0.361 E-score
19,TCCTACCA,0.175 E-score
20,CAATTTAA,0.152 E-score
21,ACGCAGAG,-0.119 E-score
22,ACAATCGG,0.00195 E-score
23,AGTTAGAT,0.162 E-score
24,GTTCTACA,0.265 E-score
25,CTTATATA,0.253 E-score

row,Sequence,binding signal
1,CTACATTC,0.176 E-score
2,GAGTTATA,0.222 E-score
3,ACATAGAG,0.00988 E-score
4,AGTGACAG,-0.0878 E-score
5,TATAGTCA,0.159 E-score
6,GAGCTATA,0.145 E-score
7,ACAGTTAC,0.278 E-score
8,GGGTAGAC,-0.127 E-score
9,AAAAAATA,0.314 E-score
10,ACAAAATA,0.34 E-score
11,CGTAAAAA,0.0957 E-score
12,ATAAGGAC,-0.2 E-score
13,GTGATTCA,-0.0295 E-score
14,GAGAACTA,0.326 E-score
15,GGGGTAGA,0.011 E-score
16,AGTAACTA,0.421 E-score
17,ACGTTAAG,-0.0138 E-score
18,CAAAATAC,0.351 E-score
19,AAAAAGCT,-0.0996 E-score
20,ATATACTC,0.288 E-score
21,ATATTTAG,0.287 E-score
22,GTGCTTTA,-0.00122 E-score
23,CATTTTAC,0.349 E-score
24,TCCACAAA,0.0863 E-score
25,CACAAAAC,0.0504 E-score

row,Sequence,binding signal
1,ATGAAGTC,-0.0225 E-score
2,GTTACATA,0.212 E-score
3,ATATAGCG,0.349 E-score
4,CTATAATC,0.279 E-score
5,AACTATAA,0.326 E-score
6,ACGCTCCT,-0.000812 E-score
7,CATAAAAG,0.102 E-score
8,CGTGACAA,-0.11 E-score
9,ATGAGGCG,-0.173 E-score
10,CAAAACTA,0.383 E-score
11,AAATATCA,0.271 E-score
12,CATGCTGA,-0.132 E-score
13,AATTAAGG,0.158 E-score
14,CATACTAA,0.125 E-score
15,ATCGATAG,0.361 E-score
16,TATTGCAA,0.253 E-score
17,AACTCAGG,0.0467 E-score
18,CCGATATA,0.297 E-score
19,GAAAACTA,0.346 E-score
20,AAAGACAA,0.02 E-score
21,ACTGTGGA,-0.123 E-score
22,CACTACAA,0.143 E-score
23,ATATTATG,0.111 E-score
24,TATATCGA,0.304 E-score
25,ACTATAAG,0.268 E-score
